The record followed here is PubChem BioAssay (NCATS).

“And” between values parts separate entries of the source, which are not always exact repeats. Identical values can stand only once. Records with an inconclusive call do not appear. The source made the active and inactive calls. Unless noted, calls come from the whole dose curve.

The target of assay [1] is Glucocorticoid receptor (Homo sapiens) (UniProt P04150). Nature of the assay: qHTS assay for small molecule agonists of glucocorticoid receptor signaling (AID 588532; active = well fitted curve in the direction sought with a large enough effect in the signal ratio, with a control signal flat; the % refers to the signal ratio;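 note: 100% = dexamethasone at 0.1 µM and 0% = DMSO only wells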). The settings on record: HeLa MMTV-bla, beta-lactamase ratio, agonist, 18 h; stronger effect = higher value; percent of dexamethasone control, DMSO zero. The method, boiled down: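 Quantitative HTS using CellSensor MMTV-bla HeLa cells in charcoal/dextran-treated serum; compounds tested up to 92 uM. After 18 h at 37 C, CCF4 dye reported reporter induction.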
Background: qHTS replaces the single test concentration by a dilution series.

Assay [2] has the same target. As to the kind of experiment: qHTS assay for small molecule antagonists of glucocorticoid receptor signaling (AID 588533; active = well fitted inhibition curve with a large enough effect in the signal ratio, with a control signal flat, not every such curve was filed as active; the % refers to the signal ratio;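 note: cells stimulated with 2 nM dexamethasone as agonist; % is set by controls: 0 for no effect and ±100 for the full control effect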). The settings on record: HeLa MMTV-bla, GRE beta-lactamase ratio, antagonist mode, 18 h; series mostly up to 76.8 µM. The method, boiled down: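 Antagonist-mode qHTS: compound titrations added to GRE-bla HeLa cells, then dexamethasone 2 nM final; 18 h, 37 C. CCF4 FRET fluorescence normalized to dexamethasone and DMSO; IC50 from Hill fit.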

The nature of assay [3]: qHTS assay for small molecule antagonists of peroxisome proliferator-activated receptor delta signaling (AID 588535; active = well fitted inhibition curve with a large enough effect in the signal ratio, with a control signal flat, not every such curve was filed as active; the % refers to the signal ratio;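 for max response: cells co-treated with a PPAR-delta agonist as stimulator during compound exposure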). Conditions: HEK293T PPARd-UAS-bla, beta-lactamase FRET ratio, 18 h; 460 nm channel. The method, boiled down:
(§1)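 HEK293T PPAR-delta-UAS-bla cells, 4000/well, 2% charcoal/dextran FBS; 5 h 37 C; cpd titration; 18 h 37 C; CCF4 2 h RT; FI 460/530 nm; Hill fit → IC50, efficacy.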

The target of assay [4] is Peroxisome proliferator-activated receptor delta (Homo sapiens) (UniProt Q03181). The assay is described as above. Conditions: HEK293T PPARd-UAS-bla, beta-lactamase FRET ratio, 18 h; series mostly up to 76.7 µM. The method, boiled down: as §1
Assay [5] addresses Peroxisome proliferator-activated receptor gamma (Homo sapiens) (UniProt P37231). As to the kind of experiment: qHTS assay for small molecule agonists of peroxisome proliferator-activated receptor gamma signaling (AID 588536; active = well fitted curve in the direction sought with a large enough effect in the signal ratio, with a control signal flat, not every such curve was filed as active; the % refers to the signal ratio;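 note: 0% = DMSO basal wells and 100% = rosiglitazone at 2 µM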). Conditions: HEK293 PPARg-UAS-bla, beta-lactamase ratio, 16 h, percent of rosiglitazone response, DMSO as zero; series mostly up to 76.7 µM. The method, boiled down: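 GeneBLAzer PPAR-gamma-UAS-bla HEK293 cells in 1% charcoal/dextran-treated FBS medium were treated 16 h at 37 C with compounds. Beta-lactamase activity was read by CCF4 ratio (460/530 nm). Response was normalized to 2 uM rosiglitazone (100%) and DMSO, then Hill-fitted for EC50 and efficacy.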

Assay [6] has as its target Vitamin D3 receptor (Homo sapiens) (UniProt P11473). As to the kind of experiment: qHTS assay for small molecule antagonists of vitamin D receptor signaling (AID 588541).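 Note: receptor activated by calcitriol during compound treatment; % is set by controls: 0 for no effect and ±100 for the full control effect.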 Conditions: HEK293T VDR-UAS-bla, beta-lactamase ratio, antagonist mode; series mostly up to 76.7 µM. The method, boiled down:
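Antagonist-mode beta-lactamase reporter assay: HEK293T VDR-UAS-bla cells were exposed to titrated compound alongside 1-alpha,25-dihydroxyvitamin D3 at 3 nM final for 16 h. Values were normalized to the 50 nM agonist control and DMSO basal, with IC50 and efficacy from Hill equation fits.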

For assay [7] the target is unchanged. Nature of the assay: qHTS assay for small molecule agonists of vitamin D receptor signaling (AID 588543).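 Note: 0% = DMSO basal and 100% = reference agonist control.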 The settings on record: HEK293T VDR-UAS-bla, beta-lactamase ratio, 16 h; series mostly up to 76.8 µM. The gist of the method: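 Measured: β-lactamase reporter activity (CCF4, 405 nm excitation, 460/530 nm emission) in HEK293T VDR-UAS-bla cells after 16 h compound exposure at 37 °C. Normalization against 50 nM 1α,25-dihydroxyvitamin D3 and DMSO; Hill-fit EC50.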

Assay [8] can be described thus: qHTS assay for small molecule agonists of retinoid X receptor alpha signaling (AID 588544).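 For activation: 0% = DMSO basal wells and 100% = reference agonist.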 Conditions: HEK293T RXRa-UAS-bla, beta-lactamase reporter, 18 h; 530 nm emission.
Assay [9] has as its target Retinoic acid receptor RXR-alpha (Homo sapiens) (UniProt P19793). The assay is described as above. Conditions: HEK293T RXRa-UAS-bla, beta-lactamase reporter, 18 h; series mostly up to 76.7 µM.
Assay [10] concerns the target Thyroid hormone receptor beta (Homo sapiens) (UniProt P10828). As to the kind of experiment: qHTS assay for small molecule agonists of thyroid hormone receptor beta signaling (AID 588545).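 Note: 0% = DMSO only and 100% = 10 nM T3.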 The settings on record: TR-UAS-bla GripTite HEK 293, beta-lactamase ratio, agonist mode, 18 h, percent of T3 response, DMSO as zero; series mostly up to 76.7 µM. The gist of the method: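 Efficacy and EC50 values derive from Hill fits of qHTS titration data, normalized to 10 nM T3 and DMSO-only wells. HEK 293 reporter cells were stimulated for 18 hrs at 37 C, with beta-lactamase activity measured by CCF4 fluorescence.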

Assay [11] is described as follows: qHTS assay for small molecule antagonists of retinoid X receptor alpha signaling (AID 588546; active = well fitted inhibition curve with a large enough effect in the signal ratio, with a control signal flat, not every such curve was filed as active; the % refers to the signal ratio;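 note: cells stimulated with 9-cis-retinoic acid as agonist; % is set by controls: 0 for no effect and ±100 for the full control effect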). Conditions: HEK293T RXRa-UAS-bla, beta-lactamase ratio, antagonist mode; measured here: W530 green channel, cytotoxicity proxy. The method, boiled down:
(§2)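 Beta-lactamase reporter inhibition, read as CCF4 fluorescence ratio (ex 405, em 460/530 nm) after 2 h at RT. HEK293T UAS-bla cells, 2500/well, were stimulated with 9-cis-RA at 500 or 100 nM final alongside test compound for 18 h at 37 C.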

The target in assay [12] is Retinoic acid receptor RXR-alpha (Homo sapiens) (UniProt P19793). The description is as above. Conditions: HEK293T RXRa-UAS-bla, beta-lactamase ratio, antagonist mode. The gist of the method: as §2
Assay [13] deals with Thyroid hormone receptor beta (Homo sapiens) (UniProt P10828). Nature of the assay: qHTS assay for small molecule antagonists of thyroid hormone receptor beta signaling (AID 588547; active = well fitted inhibition curve with a large enough effect in the signal ratio, with a control signal flat, not every such curve was filed as active; the % refers to the signal ratio;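 note: cells stimulated with 0.4 nM T3 agonist during compound exposure; % is set by controls: 0 for no effect and ±100 for the full control effect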). Conditions: TR-UAS-bla HEK293, beta-lactamase ratio, antagonist mode, 18 h. The method, boiled down:
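Inhibition of T3-driven (0.4nM final) beta-lactamase reporter activity was measured over 0.59 nM to 92 uM compound after 18 h at 37 C. The cells were GripTite HEK293 TR-UAS-bla in charcoal/dextran-stripped serum, with CCF4 ratio read-out and IC50 from Hill fits.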

In assay [14] the target is Voltage-gated inwardly rectifying potassium channel KCNH2 (Homo sapiens) (UniProt Q12809). As to the kind of experiment: qHTS Assay for Small Molecule Inhibitors of the Human hERG Channel Activity (AID 588834; active = well fitted inhibition curve with a large enough effect;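 note: top concentration of the series differs between compounds; % is set by controls: 0 for no effect and ±100 for the full control effect; lower thallium flux fluorescence means stronger hERG block; nearly all actives have a fitted effect of over 50% in size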). Conditions: U2OS BacMam hERG, FluxOR thallium flux fluorescence; series mostly up to 92.2 µM. The method, boiled down: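 Blockade is seen as reduced FluxOR thallium-flux fluorescence in U2OS cells expressing hERG from a BacMam construct, in Opti-MEM with 2% FCS. Concentration-response data fitted to the Hill equation for AC50.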

A short description of assay [15]: qHTS assay for small molecule agonists of the antioxidant response element (ARE) signaling pathway (AID 651741; active = well fitted activation curve with a large enough effect in the signal ratio; the % refers to the signal ratio; note: potency is the fitted concentration of half-maximal effect; for activation: % of control where 0% means no effect). Conditions: HepG2 ARE-bla reporter, beta-lactamase FRET ratio, 16 h; series mostly up to 96 µM. The gist of the method: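 Quantitative HTS in HepG2 cells stably expressing an ARE-beta-lactamase reporter; 16 h compound exposure at 37 C, followed by 2 h room-temperature incubation with LiveBLAzer B/G FRET substrate and fluorescence measurement.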

Assay [16] is described as follows: qHTS assay for small molecule activators of the nuclear factor-kappa B (NF-kB) signaling pathway (AID 651749; active = well fitted activation curve with a large enough effect in the signal ratio; the % refers to the signal ratio; note: % of control where 0% means no effect). The settings on record: NF-kB-bla ME-180 cells, beta-lactamase FRET ratio, 16 h; stronger effect = higher value. The gist of the method:
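Readout: beta-lactamase reporter driven by an NF-kB response element, detected fluorescently as loss of FRET. Cells were the ME-180 line, treated 16 hr at 37C with pin-transferred compound.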

Assay [17] concerns the target Peroxisome proliferator-activated receptor gamma (Homo sapiens) (UniProt P37231). As to the kind of experiment: qHTS assay for small molecule antagonists of peroxisome proliferator-activated receptor gamma signaling (AID 588537; active = well fitted inhibition curve with a large enough effect in the signal ratio, with a control signal flat, not every such curve was filed as active; the % refers to the signal ratio;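 note: reporter cells co-stimulated with 50 nM rosiglitazone agonist during compound treatment; % of control where 0% means no effect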). The settings on record: HEK293 PPARg-UAS-bla, beta-lactamase ratio, antagonist mode; series mostly up to 76.8 µM. The method, boiled down:
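Antagonist mode, beta-lactamase reporter in HEK293; charcoal/dextran FBS 1%; 3000 cells/well, 37 C 6-6.5 h; cpd titration + rosiglitazone 50 nM final, 16 h 37 C; CCF4, 2 h RT; 460/530 nm; Hill fit → IC50, efficacy.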

Assay [18] can be described thus: qHTS assay for small molecule activators of the p53 signaling pathway (AID 651743; active = well fitted activation curve with a large enough effect in the signal ratio, not every such curve was filed as active; the % refers to the signal ratio; note: % of control where 0% means no effect). Conditions: HCT-116 p53RE-bla, beta-lactamase FRET ratio, 16 h; stronger effect = higher value. The gist of the method:
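Read-out is fluorescence intensity from the LiveBLAzer B/G FRET substrate, added for 2 hours at room temperature after HCT-116 p53RE-bla cells had been incubated with compounds for 16 hours at 37 C.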

Chain of Retinoic acid receptor RXR-alpha (Homo sapiens) (P19793 whole entry, looked up): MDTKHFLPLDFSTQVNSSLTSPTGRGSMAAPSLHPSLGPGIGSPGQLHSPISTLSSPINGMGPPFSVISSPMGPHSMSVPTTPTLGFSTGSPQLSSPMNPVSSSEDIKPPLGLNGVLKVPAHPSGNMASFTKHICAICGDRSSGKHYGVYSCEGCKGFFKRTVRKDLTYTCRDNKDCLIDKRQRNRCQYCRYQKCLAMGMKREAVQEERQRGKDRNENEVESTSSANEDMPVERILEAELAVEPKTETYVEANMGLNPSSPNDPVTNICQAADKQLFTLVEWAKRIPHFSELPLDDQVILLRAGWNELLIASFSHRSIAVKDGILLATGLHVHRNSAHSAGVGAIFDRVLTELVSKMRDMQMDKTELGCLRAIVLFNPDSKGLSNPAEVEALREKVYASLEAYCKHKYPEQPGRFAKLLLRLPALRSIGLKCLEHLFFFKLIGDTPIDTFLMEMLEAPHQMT
Chain of Voltage-gated inwardly rectifying potassium channel KCNH2 (Homo sapiens) (Q12809 whole entry, looked up): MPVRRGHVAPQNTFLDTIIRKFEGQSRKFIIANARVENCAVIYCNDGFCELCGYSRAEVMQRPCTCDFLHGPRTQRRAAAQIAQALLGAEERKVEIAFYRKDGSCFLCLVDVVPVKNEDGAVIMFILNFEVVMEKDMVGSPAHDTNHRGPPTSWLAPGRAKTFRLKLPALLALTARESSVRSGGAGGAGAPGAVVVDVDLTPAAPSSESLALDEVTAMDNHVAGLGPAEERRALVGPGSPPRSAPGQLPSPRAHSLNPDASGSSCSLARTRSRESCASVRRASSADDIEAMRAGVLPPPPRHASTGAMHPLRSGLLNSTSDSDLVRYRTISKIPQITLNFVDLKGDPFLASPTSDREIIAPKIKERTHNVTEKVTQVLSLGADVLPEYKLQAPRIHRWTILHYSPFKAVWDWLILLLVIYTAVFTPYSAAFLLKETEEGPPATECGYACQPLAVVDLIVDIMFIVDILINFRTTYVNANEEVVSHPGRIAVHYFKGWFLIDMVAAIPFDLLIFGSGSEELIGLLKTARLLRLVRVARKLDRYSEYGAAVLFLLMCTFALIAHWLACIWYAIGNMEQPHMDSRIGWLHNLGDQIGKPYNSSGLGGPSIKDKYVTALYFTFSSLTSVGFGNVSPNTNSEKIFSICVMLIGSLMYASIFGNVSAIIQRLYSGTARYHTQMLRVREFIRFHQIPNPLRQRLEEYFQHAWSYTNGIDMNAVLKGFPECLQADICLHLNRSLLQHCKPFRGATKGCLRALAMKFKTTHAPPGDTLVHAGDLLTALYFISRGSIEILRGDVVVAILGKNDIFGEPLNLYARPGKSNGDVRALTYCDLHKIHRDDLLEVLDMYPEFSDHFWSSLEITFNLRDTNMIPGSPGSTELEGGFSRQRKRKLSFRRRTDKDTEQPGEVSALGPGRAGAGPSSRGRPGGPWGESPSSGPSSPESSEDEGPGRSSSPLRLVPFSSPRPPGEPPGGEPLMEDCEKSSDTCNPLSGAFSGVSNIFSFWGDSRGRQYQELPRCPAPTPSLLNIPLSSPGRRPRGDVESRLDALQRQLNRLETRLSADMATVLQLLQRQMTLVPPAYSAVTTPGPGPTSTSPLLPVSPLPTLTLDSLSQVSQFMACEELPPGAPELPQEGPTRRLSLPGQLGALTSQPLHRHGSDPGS
Chain of Glucocorticoid receptor (Homo sapiens) (P04150 whole entry, looked up): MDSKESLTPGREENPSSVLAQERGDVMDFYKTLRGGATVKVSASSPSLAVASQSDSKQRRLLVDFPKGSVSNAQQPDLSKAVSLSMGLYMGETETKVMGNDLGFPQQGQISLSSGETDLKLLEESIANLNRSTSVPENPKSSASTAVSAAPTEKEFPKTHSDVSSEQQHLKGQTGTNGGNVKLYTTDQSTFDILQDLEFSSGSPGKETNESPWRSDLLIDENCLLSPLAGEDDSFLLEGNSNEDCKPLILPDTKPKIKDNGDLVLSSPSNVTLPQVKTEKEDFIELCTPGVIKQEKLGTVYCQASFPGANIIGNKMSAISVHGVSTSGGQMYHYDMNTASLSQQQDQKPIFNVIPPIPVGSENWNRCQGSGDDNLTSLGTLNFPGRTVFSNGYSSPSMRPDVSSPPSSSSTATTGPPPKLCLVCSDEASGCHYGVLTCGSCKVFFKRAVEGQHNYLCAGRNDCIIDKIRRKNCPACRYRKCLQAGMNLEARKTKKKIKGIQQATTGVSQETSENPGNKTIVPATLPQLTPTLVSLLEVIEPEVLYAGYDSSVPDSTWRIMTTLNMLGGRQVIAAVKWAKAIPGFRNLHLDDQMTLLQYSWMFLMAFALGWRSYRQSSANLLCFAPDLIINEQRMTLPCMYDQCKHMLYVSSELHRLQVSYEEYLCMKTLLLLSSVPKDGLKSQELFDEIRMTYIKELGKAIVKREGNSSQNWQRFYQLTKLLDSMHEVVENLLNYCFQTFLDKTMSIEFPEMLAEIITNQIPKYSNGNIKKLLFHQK
Chain of Thyroid hormone receptor beta (Homo sapiens) (P10828 whole entry, looked up): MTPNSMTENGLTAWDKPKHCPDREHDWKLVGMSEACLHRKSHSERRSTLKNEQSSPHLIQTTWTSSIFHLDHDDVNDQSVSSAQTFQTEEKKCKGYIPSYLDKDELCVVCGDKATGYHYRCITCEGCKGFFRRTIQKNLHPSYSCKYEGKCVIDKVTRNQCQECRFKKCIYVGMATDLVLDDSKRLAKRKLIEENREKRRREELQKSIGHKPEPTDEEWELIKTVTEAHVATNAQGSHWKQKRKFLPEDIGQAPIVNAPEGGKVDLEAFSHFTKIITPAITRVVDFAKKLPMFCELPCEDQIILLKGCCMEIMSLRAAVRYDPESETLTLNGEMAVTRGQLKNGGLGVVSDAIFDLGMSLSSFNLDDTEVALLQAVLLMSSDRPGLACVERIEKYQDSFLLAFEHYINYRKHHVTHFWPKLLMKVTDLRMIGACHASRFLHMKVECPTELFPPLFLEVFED
Chain of Peroxisome proliferator-activated receptor delta (Homo sapiens) (Q03181 whole entry, looked up): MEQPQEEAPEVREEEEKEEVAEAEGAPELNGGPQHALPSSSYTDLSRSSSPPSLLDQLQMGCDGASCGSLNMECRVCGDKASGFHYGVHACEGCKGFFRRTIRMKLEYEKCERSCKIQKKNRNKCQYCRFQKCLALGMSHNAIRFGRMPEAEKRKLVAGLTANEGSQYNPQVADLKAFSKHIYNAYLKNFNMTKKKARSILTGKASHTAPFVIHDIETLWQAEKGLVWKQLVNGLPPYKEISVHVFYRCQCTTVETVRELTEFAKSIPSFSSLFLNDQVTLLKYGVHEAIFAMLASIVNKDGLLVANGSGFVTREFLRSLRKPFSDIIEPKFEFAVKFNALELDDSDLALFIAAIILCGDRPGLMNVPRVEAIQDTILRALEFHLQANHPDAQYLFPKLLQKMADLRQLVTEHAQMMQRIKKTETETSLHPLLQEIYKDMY
Chain of Peroxisome proliferator-activated receptor gamma (Homo sapiens) (P37231 whole entry, looked up): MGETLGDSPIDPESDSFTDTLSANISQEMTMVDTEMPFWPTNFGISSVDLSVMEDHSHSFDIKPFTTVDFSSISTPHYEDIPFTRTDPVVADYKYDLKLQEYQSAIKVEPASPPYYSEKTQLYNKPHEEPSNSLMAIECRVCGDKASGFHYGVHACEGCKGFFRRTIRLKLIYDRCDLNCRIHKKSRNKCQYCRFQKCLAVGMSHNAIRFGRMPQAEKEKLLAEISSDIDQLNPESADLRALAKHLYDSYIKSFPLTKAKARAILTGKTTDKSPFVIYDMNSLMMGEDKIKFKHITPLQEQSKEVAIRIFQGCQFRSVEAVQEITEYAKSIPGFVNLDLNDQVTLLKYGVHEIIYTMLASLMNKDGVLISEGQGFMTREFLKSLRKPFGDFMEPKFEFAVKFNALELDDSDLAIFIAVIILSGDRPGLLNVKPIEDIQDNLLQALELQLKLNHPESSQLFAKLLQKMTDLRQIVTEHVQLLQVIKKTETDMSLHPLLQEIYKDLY
Chain of Vitamin D3 receptor (Homo sapiens) (P11473 whole entry, looked up): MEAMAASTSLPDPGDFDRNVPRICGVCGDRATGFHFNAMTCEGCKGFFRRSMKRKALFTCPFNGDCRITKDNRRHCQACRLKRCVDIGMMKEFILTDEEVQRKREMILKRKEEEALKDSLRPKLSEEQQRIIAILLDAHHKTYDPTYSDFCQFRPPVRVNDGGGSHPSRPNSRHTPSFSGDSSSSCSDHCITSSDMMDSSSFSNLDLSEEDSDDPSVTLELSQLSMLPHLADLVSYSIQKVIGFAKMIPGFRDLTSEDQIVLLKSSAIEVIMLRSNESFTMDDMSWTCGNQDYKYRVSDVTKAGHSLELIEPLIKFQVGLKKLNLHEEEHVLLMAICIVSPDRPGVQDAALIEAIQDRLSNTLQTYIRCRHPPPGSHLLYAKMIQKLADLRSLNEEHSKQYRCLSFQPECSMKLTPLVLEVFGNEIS

As to `CCCCC(C=O)CC` (stereo unspecified), the activation in [1] was -0.985% (inactive); in [16] it was -0.855% (inactive). Also, the outcome in assay [2], in [5], in assay [6], in assay [7], in [9] and in assay [10] was inactive. The max response in assay [3] was -2.18%; in assay [8], 4.08%; in assay [11], 2.69%; in assay [12], 7.22% (inactive). Also, the Potency result in assay [4], in [14] and in assay [15] was “inactive” throughout. For the same compound, the activity change % (negative = inhibition) in assay [13] was 14.6% (inactive).

For `C=CC(=O)NC(C)C`, the results for the activation in assay [1], in assay [18] and in [16] were 2.34% (inactive), -0.785% (inactive) and 0.588% (inactive), respectively. For the same compound, the outcome in [2], in [5], in assay [17], in [6], in [7] and in assay [9] was inactive. Besides, in [10], the result was inactive. In addition, the max response is -15.9% in [3], -3.51% in assay [8], 5.01% in assay [11] and 0.568% (inactive) in assay [12]. Further, the Potency result in assay [4] and in [14] was “inactive” throughout. In addition, the activity change % (negative = inhibition) in [13] is -0.537% (inactive).

With `CCOCC(=O)O`, the activation in assay [1] was 2.71% (inactive); in assay [18], -3.4% (inactive); in [16], 0.266% (inactive). Also, the result in [2], in assay [5], in [17], in assay [6], in assay [7] and in assay [9] was inactive. For the same compound, the result in assay [10] was inactive. In addition, the max response is -19% in assay [3], -7.45% in assay [8], 2.97% in assay [11] and 4.52% (inactive) in [12]. Further, the Potency entry in [4], in [14] and in assay [15] was “inactive” throughout. Further, the activity change % (negative = inhibition) in [13] is 4.7% (inactive).

As for `O=c1[nH][nH]c(=O)c2cc([N+](=O)[O-])ccc12`, the activation is 0.885% (inactive) in [1], -3.95% (inactive) in [18] and 0.392% (inactive) in assay [16]. The outcome in assay [2], in [5], in [17], in assay [6], in assay [7] and in assay [9] was inactive. For the same compound, the outcome in assay [10] was inactive. Moreover, the max response in assay [3] is 10.6%; in [8], -1.84%; in assay [11] it was -8.03%; in [12], 10.6% (inactive). The Potency entry in assay [4], in assay [14] and in assay [15] was “inactive” each time. Also, the activity change % (negative = inhibition) in assay [13] is 15.8% (inactive).

For `O=[N+]([O-])c1c(Cl)cc(Cl)cc1Cl`, the figures for the activation in assay [1], in assay [18] and in assay [16] were 0.964% (inactive), 1.35% (inactive) and -0.147% (inactive), respectively. For the same compound, the result in assay [2], in assay [5], in assay [17], in assay [6], in [7] and in [9] was inactive. For the same compound, the figures for the max response in assay [3], in assay [8] and in assay [11] were 0.0891%, -6.72% and -2.99%, respectively. Besides, the Potency result in assay [4] and in assay [14] was “inactive” throughout. For the same compound, in [13], the activity change % (negative = inhibition) is 3.07% (inactive).

As to `Nc1cc(Cl)c(N)c(Cl)c1`, the activation was 0.447% (inactive) in assay [1]; 0.0675% (inactive) and 1.35% (inactive) in assay [18]. The outcome in assay [2], in [5], in assay [17], in [6], in [7] and in [9] was inactive. For the same compound, the outcome in assay [10] was inactive. The max response is 7.4% in assay [3]; -14.2% in [8]; 7.26% and 6.97% in assay [11]; -5.31% (inactive) and -44.9% (inactive) in [12]. In addition, the Potency entry in [4] and in assay [14] was “inactive” in each case. Also, the activity change % (negative = inhibition) in assay [13] is -9.25% (inactive). Also, in [15], the Potency was 42.2 µM (active).

`CC(=O)OCCC(C)C`: the activation was 4.89% (inactive) in assay [1] and -1.24% (inactive) in assay [18]. Further, the result in assay [2], in assay [5], in assay [17], in assay [9] and in assay [10] was inactive. Further, the max response in assay [3] is -13.3%; in assay [8], -5.59%; in assay [11], -8.93%; in [12], 2.22% (inactive). In addition, the Potency entry in assay [4], in assay [14] and in [15] was “inactive” each time. Further, the activity change % (negative = inhibition) in [13] is 8.77% (inactive).
